# From PubChem BioAssay AID1159580 (chemical genetic matrix, 2015)
# The whole screen tested about 5,500 compounds, of which about 2,000 (36%) were called active. Another 18% or so got no clear call; they are omitted. Some of the results follow. Unmarked numbers belong to inactive results. No stated cut-off is given here; in the data, active means normalized growth mostly below about 0.91 (no sharp cut-off); inconclusive means no clear call, values can overlap the other calls; inactive means mostly above about 0.92.
# Assay: chemical genetic growth profiling, strain panel (AID 1159580);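 further: tested at 20 µM; growth read once vehicle control cultures reached saturation at 30 °C; 1 = growth at the plate median or of vehicle wells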
# Conditions: growth OD
smiles,measurement,setting,value
Cc1cc(/C=C/c2ccc3cc(N(C)C)ccc3[n+]2C)c(C)n1-c1ccccc1,normalized growth,"S. cerevisiae deletion strains, locus YJR066W, strain TOR1, stronger effect = lower value",0.948
same,normalized growth,"S. cerevisiae deletion strains, locus YKL068W, stronger effect = lower value",1.03
same,normalized growth,"S. cerevisiae deletion strains, locus YKL085W, strain MDH1 (second series), stronger effect = lower value",1.03
same,normalized growth,"S. cerevisiae deletion strains, locus YKL085W, strain MDH1, stronger effect = lower value",1.03
same,normalized growth,"S. cerevisiae deletion strains, locus YKL160W, strain elf1, stronger effect = lower value",0.829 (active)
same,normalized growth,"S. cerevisiae deletion strains, locus YKL190W, strain CNB1, stronger effect = lower value",0.692 (active)
same,normalized growth,"S. cerevisiae deletion strains, locus YKR001C, strain vps1, stronger effect = lower value",0.987
same,normalized growth,"S. cerevisiae deletion strains, locus YKR026C, strain gcn3, stronger effect = lower value",1.01
same,normalized growth,"S. cerevisiae deletion strains, locus YKR091W, strain srl3, stronger effect = lower value",1.02
same,normalized growth,"S. cerevisiae deletion strains, locus YLL001W, strain dnm1, stronger effect = lower value",0.934
same,normalized growth,"S. cerevisiae deletion strains, locus YLL026W, stronger effect = lower value",0.926 (active)
same,normalized growth,"S. cerevisiae deletion strains, locus YLL041C, strain sdh2, stronger effect = lower value",1.03
same,normalized growth,"S. cerevisiae deletion strains, locus YLR027C, strain aat2, stronger effect = lower value",0.909 (active)
same,normalized growth,"S. cerevisiae deletion strains, locus YLR039C, strain RIC1, stronger effect = lower value",0.703
same,normalized growth,"S. cerevisiae deletion strains, locus YLR058C, strain SHM2, stronger effect = lower value",0.887 (active)
same,normalized growth,"S. cerevisiae deletion strains, locus YLR102C, strain apc9, stronger effect = lower value",1.01
same,normalized growth,"S. cerevisiae deletion strains, locus YLR113W, strain HOG1, stronger effect = lower value",1.02
same,normalized growth,"S. cerevisiae deletion strains, locus YLR221C, strain rsa3, stronger effect = lower value",0.905 (active)
same,normalized growth,"S. cerevisiae deletion strains, locus YLR258W, strain gsy2, stronger effect = lower value",0.986
same,normalized growth,"S. cerevisiae deletion strains, locus YLR262C, strain YPT6 (second series), stronger effect = lower value",0.717 (active)
same,normalized growth,"S. cerevisiae deletion strains, locus YLR262C, strain YPT6, stronger effect = lower value",0.776
same,normalized growth,"S. cerevisiae deletion strains, locus YLR268W, strain sec22, stronger effect = lower value",0.919
same,normalized growth,"S. cerevisiae deletion strains, locus YLR320W, strain mms22, stronger effect = lower value",0.797 (active)
same,normalized growth,"S. cerevisiae deletion strains, locus YLR330W, strain CHS5, stronger effect = lower value",1
same,normalized growth,"S. cerevisiae deletion strains, locus YLR342W, strain FKS1 (second series), stronger effect = lower value",0.774 (active)
same,normalized growth,"S. cerevisiae deletion strains, locus YLR342W, strain FKS1, stronger effect = lower value",0.832 (active)
same,normalized growth,"S. cerevisiae deletion strains, locus YLR357W, strain rsc2, stronger effect = lower value",1.09
same,normalized growth,"S. cerevisiae deletion strains, locus YLR370C, strain arc18, stronger effect = lower value",0.986
same,normalized growth,"S. cerevisiae deletion strains, locus YLR371W, strain rom2, stronger effect = lower value",1.02
same,normalized growth,"S. cerevisiae deletion strains, locus YLR384C, strain iki3, stronger effect = lower value",1
same,normalized growth,"S. cerevisiae deletion strains, locus YLR418C, strain cdc73, stronger effect = lower value",0.385 (active)
same,normalized growth,"S. cerevisiae deletion strains, locus YML016C, strain PPZ1, stronger effect = lower value",0.906 (active)
same,normalized growth,"S. cerevisiae deletion strains, locus YML032C, strain rad52, stronger effect = lower value",0.947
same,normalized growth,"S. cerevisiae deletion strains, locus YML120C, strain ndi1, stronger effect = lower value",0.93
same,normalized growth,"S. cerevisiae deletion strains, locus YML124C, strain tub3, stronger effect = lower value",1.02
same,normalized growth,"S. cerevisiae deletion strains, locus YMR058W, strain fet3, stronger effect = lower value",0.863 (active)
same,normalized growth,"S. cerevisiae deletion strains, locus YMR078C, strain ctf18, stronger effect = lower value",1.02
same,normalized growth,"S. cerevisiae deletion strains, locus YMR125W, strain sto1, stronger effect = lower value",0.819 (active)
same,normalized growth,"S. cerevisiae deletion strains, locus YMR129W, stronger effect = lower value",0.874 (active)
same,normalized growth,"S. cerevisiae deletion strains, locus YMR205C, strain PFK2, stronger effect = lower value",1.04
same,normalized growth,"S. cerevisiae deletion strains, locus YMR223W, strain ubp8, stronger effect = lower value",0.949
same,normalized growth,"S. cerevisiae deletion strains, locus YMR231W, strain pep5, stronger effect = lower value",1.01
same,normalized growth,"S. cerevisiae deletion strains, locus YMR307W, strain GAS1, stronger effect = lower value",0.583 (active)
same,normalized growth,"S. cerevisiae deletion strains, locus YNL067W, strain RPL9B, stronger effect = lower value",0.842 (active)
same,normalized growth,"S. cerevisiae deletion strains, locus YNL071W, strain lat1, stronger effect = lower value",0.762 (active)
same,normalized growth,"S. cerevisiae deletion strains, locus YNL128W, strain TEP1, stronger effect = lower value",0.202 (active)
same,normalized growth,"S. cerevisiae deletion strains, locus YNL153C, strain GIM3, stronger effect = lower value",0.709 (active)
same,normalized growth,"S. cerevisiae deletion strains, locus YNL183C, strain NPR1, stronger effect = lower value",0.962
same,normalized growth,"S. cerevisiae deletion strains, locus YNL209W, strain ssb2, stronger effect = lower value",0.848 (active)
same,normalized growth,"S. cerevisiae deletion strains, locus YNL233W, strain BNI4, stronger effect = lower value",0.749 (active)
same,normalized growth,"S. cerevisiae deletion strains, locus YNL248C, strain rpa49, stronger effect = lower value",0.714 (active)
same,normalized growth,"S. cerevisiae deletion strains, locus YNL250W, strain rad50, stronger effect = lower value",1.02
same,normalized growth,"S. cerevisiae deletion strains, locus YNL271C, strain bni1, stronger effect = lower value",1.02
same,normalized growth,"S. cerevisiae deletion strains, locus YNL298W, strain CLA4, stronger effect = lower value",1.01
same,normalized growth,"S. cerevisiae deletion strains, locus YNL307C, strain MCK1, stronger effect = lower value",0.863 (active)
same,normalized growth,"S. cerevisiae deletion strains, locus YNL322C, strain KRE1 (second series), stronger effect = lower value",1.01
same,normalized growth,"S. cerevisiae deletion strains, locus YNL322C, strain KRE1, stronger effect = lower value",0.686 (active)
same,normalized growth,"S. cerevisiae deletion strains, locus YNR049C, strain mso1, stronger effect = lower value",1.01
same,normalized growth,"S. cerevisiae deletion strains, locus YNR052C, strain pop2, stronger effect = lower value",0.731 (active)
same,normalized growth,"S. cerevisiae deletion strains, locus YOL006C, strain TOP1, stronger effect = lower value",0.382 (active)
same,normalized growth,"S. cerevisiae deletion strains, locus YOL012C, strain htz1",0.461
same,normalized growth,"S. cerevisiae deletion strains, locus YOL147C, strain pex11, stronger effect = lower value",0.999
same,normalized growth,"S. cerevisiae deletion strains, locus YOR001W, strain rrp6, stronger effect = lower value",0.954
same,normalized growth,"S. cerevisiae deletion strains, locus YOR061W, strain CKA2, stronger effect = lower value",0.909
same,normalized growth,"S. cerevisiae deletion strains, locus YOR069W, strain VPS5, stronger effect = lower value",0.995
same,normalized growth,"S. cerevisiae deletion strains, locus YOR070C, strain gyp1, stronger effect = lower value",0.91 (active)
same,normalized growth,"S. cerevisiae deletion strains, locus YOR080W, strain dia2, stronger effect = lower value",0.892 (active)
same,normalized growth,"S. cerevisiae deletion strains, locus YOR083W, strain WHI5, stronger effect = lower value",0.804 (active)
same,normalized growth,"S. cerevisiae deletion strains, locus YOR106W, strain vam3, stronger effect = lower value",0.754 (active)
same,normalized growth,"S. cerevisiae deletion strains, locus YOR136W, strain idh2, stronger effect = lower value",0.997
same,normalized growth,"S. cerevisiae deletion strains, locus YOR144C, strain elg1, stronger effect = lower value",1
same,normalized growth,"S. cerevisiae deletion strains, locus YOR184W, strain ser1, stronger effect = lower value",0.928
same,normalized growth,"S. cerevisiae deletion strains, locus YOR231W, strain MKK1, stronger effect = lower value",1.01
same,normalized growth,"S. cerevisiae deletion strains, locus YOR265W, strain rbl2, stronger effect = lower value",0.92 (active)
same,normalized growth,"S. cerevisiae deletion strains, locus YOR270C, strain vph1, stronger effect = lower value",0.728 (active)
same,normalized growth,"S. cerevisiae deletion strains, locus YOR290C, strain snf2, stronger effect = lower value",0.947
same,normalized growth,"S. cerevisiae deletion strains, locus YOR316C, strain cot1, stronger effect = lower value",1.01
same,normalized growth,"S. cerevisiae deletion strains, locus YPL051W, strain arl3, stronger effect = lower value",0.914 (active)
same,normalized growth,"S. cerevisiae deletion strains, locus YPL078C, strain atp4, stronger effect = lower value",0.96
same,normalized growth,"S. cerevisiae deletion strains, locus YPL106C, strain sse1, stronger effect = lower value",0.468 (active)
same,normalized growth,"S. cerevisiae deletion strains, locus YPL240C, strain hsp82, stronger effect = lower value",1.01
same,normalized growth,"S. cerevisiae deletion strains, locus YPL256C, strain CLN2, stronger effect = lower value",1.02
same,normalized growth,"S. cerevisiae deletion strains, locus YPR119W, strain clb2, stronger effect = lower value",1.01
same,normalized growth,"S. cerevisiae deletion strains, locus YPR141C, strain kar3, stronger effect = lower value",1.04
same,normalized growth,"S. cerevisiae deletion strains, locus YPR163C, strain tif3, stronger effect = lower value",1.01
same,normalized growth,"S. cerevisiae deletion strains, locus YPR167C, strain met16, stronger effect = lower value",0.989
same,normalized growth,"S. cerevisiae deletion strains, strain wtn01, stronger effect = lower value",0.775 (active)
same,normalized growth,"S. cerevisiae strains, strain wild type, stronger effect = lower value",0.484 (active)
